Test results taken from PubChem BioAssay AID1159580 (chemical genetic matrix, 2015).
Values joined by “and” are separate entries in the source; they are usually repeats but may differ in a detail not shown here. Identical values can stand only once. The whole screen tested about 5,500 compounds, of which about 2,000 (36%) were called active. Not shown: some 18% with an inconclusive outcome. Rule as the data show it: active = normalized growth mostly below about 0.91 (no sharp cut-off); inconclusive = no clear call, values can overlap the other calls; inactive = mostly above about 0.92. This is one part of the list.

Experiment: chemical genetic growth profiling, strain panel (AID 1159580);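 also: tested at 20 µM; growth read once vehicle control cultures reached saturation at 30 °C; 1 = growth at the plate median or of vehicle wells; lower values mean less growth of the strain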
Conditions: S. cerevisiae deletion strains, growth OD

Measured: normalized growth

CC(=O)NS(=O)(=O)c1ccc(N)cc1
inactive: locus YAL021C, strain ccr4, active compounds read low 1 | locus YAL026C, strain drs2, active compounds read low 1.01 | locus YAL030W, strain snc1, active compounds read low 1.01 | locus YBL061C, strain skt5, active compounds read low 0.999 | locus YBR009C, strain hhf1, active compounds read low 1.01 | locus YBR021W, strain FUR4, active compounds read low 0.987 | locus YBR023C, strain chs3, active compounds read low 1.01 | locus YBR171W, strain sec66, active compounds read low 1.02 | locus YBR229C, strain ROT2, active compounds read low 0.986 | locus YBR231C, strain swc5, active compounds read low 1.03 | locus YBR279W, strain paf1, active compounds read low 1.01 | locus YCL011C, strain gbp2, active compounds read low 1.02 | locus YCL016C, strain dcc1, active compounds read low 1.01 | locus YCL029C, strain bik1, active compounds read low 0.973 | locus YCL061C, strain MRC1, active compounds read low 1.02 | locus YCL069W, strain vba3, active compounds read low 1 | locus YCR088W, strain abp1, active compounds read low 1.01 | locus YDL005C, strain med2, active compounds read low 1.01 | locus YDL035C, strain GPR1, active compounds read low 1 | locus YDL040C, strain nat1, active compounds read low 0.995 | locus YDL074C, strain BRE1, active compounds read low 1.02 | locus YDL101C, strain DUN1, active compounds read low 0.987 | locus YDL134C, strain PPH21, active compounds read low 0.99 | locus YDL185W, strain tfp1, active compounds read low 0.98 | locus YDL192W, strain arf1, active compounds read low 0.971 | locus YDR001C, strain nth1, active compounds read low 1.01 | locus YDR069C, strain doa4, active compounds read low 1.03 | locus YDR101C, strain arx1, active compounds read low 0.971 | locus YDR137W, strain rgp1, active compounds read low 0.997 | locus YDR150W, strain NUM1, active compounds read low 0.994 | locus YDR159W, strain sac3, active compounds read low 1.03 | locus YDR162C, strain NBP2, active compounds read low 0.999 | locus YDR195W, strain ref2 0.998 | locus YDR297W, strain sur2, active compounds read low 1 | locus YDR318W, strain mcm21, active compounds read low 0.987 | locus YDR334W, strain swr1, active compounds read low 0.999 | locus YDR335W, strain msn5, active compounds read low 0.993 | locus YDR388W, active compounds read low 0.977 | locus YDR392W, strain spt3, active compounds read low 1.01 | locus YDR502C, strain sam2, active compounds read low 0.99 | locus YEL003W, strain gim4, active compounds read low 1.01 | locus YEL037C, strain rad23, active compounds read low 1.01 | locus YEL061C, strain CIN8 (second series), active compounds read low 1.02 | locus YEL061C, strain CIN8, active compounds read low 0.993 | locus YER015W, strain faa2, active compounds read low 1.01 | locus YER016W, strain bim1, active compounds read low 1.02 | locus YER110C, active compounds read low 0.975 | locus YER111C, strain swi4, active compounds read low 1 | locus YER155C, strain BEM2 (second series), active compounds read low 1.05 | locus YER155C, strain BEM2, active compounds read low 0.986 | locus YER167W, strain BCK2, active compounds read low 0.989 | locus YFR010W, strain ubp6, active compounds read low 1.02 | locus YGL078C, strain dbp3, active compounds read low 0.974 | locus YGL086W, strain mad1, active compounds read low 1 | locus YGL167C, strain pmr1, active compounds read low 0.999 | locus YGL173C, strain kem1, active compounds read low 1.01 | locus YGL227W, strain vid30, active compounds read low 1.01 | locus YGL240W, strain doc1, active compounds read low 0.999 | locus YGL248W, strain PDE1, active compounds read low 0.994 | locus YGL253W, strain hxk2, active compounds read low 1.02 | locus YGR078C, strain PAC10, active compounds read low 0.998 | locus YGR135W, strain pre9, active compounds read low 0.976 | locus YGR252W, strain gcn5, active compounds read low 1.05 | locus YHR013C, strain ard1, active compounds read low 1.01 | locus YHR027C, strain rpn1, active compounds read low 1.02 | locus YHR030C, strain SLT2, active compounds read low 0.992 and 0.987 | locus YHR079C, strain IRE1 (second series), active compounds read low 0.978 | locus YHR079C, strain IRE1, active compounds read low 0.982 | locus YHR094C, strain hxt1, active compounds read low 0.993 | locus YHR129C, strain ARP1, active compounds read low 0.997 | locus YHR142W, strain chs7, active compounds read low 1.01 | locus YHR200W, strain rpn10, active compounds read low 0.984 | locus YIL066C, strain RNR3, active compounds read low 0.993 | locus YIL073C, strain SPO22, active compounds read low 0.934 | locus YIL125W, strain kgd1, active compounds read low 0.986 | locus YIR030C, strain dcg1, active compounds read low 0.981 | locus YJL092W, strain hpr5, active compounds read low 1.02 | locus YJL095W, strain BCK1 (second series), active compounds read low 1.01 | locus YJL095W, strain BCK1, active compounds read low 1 and 0.978 | locus YJL115W, strain asf1, active compounds read low 1.04 | locus YJL129C, strain trk1, active compounds read low 1.01 | locus YJL134W, strain LCB3, active compounds read low 0.992 | locus YJL154C, strain vps35, active compounds read low 1.01 | locus YJL164C, strain tpk1, active compounds read low 1 | locus YJL166W, strain qcr8, active compounds read low 1 | locus YJL168C, strain set2, active compounds read low 0.986 | locus YJL187C, strain SWE1 (second series), active compounds read low 0.983 | locus YJL187C, strain SWE1, active compounds read low 1.01 | locus YJR043C, strain POL32, active compounds read low 0.997
